Assay results reported in PubChem BioAssay AID907 (National Center for Advancing Translational Sciences (NCATS), 2007).
The other results are listed elsewhere or left out. Inconclusive results are not listed. Active and inactive are the calls of the source. Calls come from the whole dose curve; as a rule, active = well fitted activation curve with a large enough effect; inconclusive = small, poorly fitted or top-dose-only effect, or effect the other way; inactive = flat fitted curve, though single readings scatter.

Assay: Confirmation Concentration-Response Assay for Cell signaling CRE-BLA (Fsk stim) - HEK293 CREB Luciferase
Settings: HEK293 CRE-luc2P, NKH477 EC10 potentiation, luminescence, 4 h
Source text: NIH Molecular Libraries Screening Centers Network [MLSCN] NIH Chemical Genomics Center [NCGC] MLSCN Grant: 1X01MH079867-01 Assay Provider: Marshall W. Nirenberg, U.S. National Heart, Lung and Blood Institute CRE Luciferase Assay Overview Memories persist for different lengths of time, from seconds or minutes to a lifetime. There are two kinds of memory: short-term memory (STM) and long-term memory (LTM). STM lasts for minutes to hours, which maybe mediated by modifications of molecules involved in synaptic functions. LTM lasts for days or longer, and may be due to the formation of new synapses or restructuring of existing synapses. LTM, but not STM, requires gene transcription and synthesis of proteins. CREB (cyclic-AMP Responsive Element Binding Protein) is one of the candidates plays an important role for enhancement of some types of LTM. CREB, a family of transcription factors, regulates the transcription of genes containing cAMP Responsive Elements (CRE). CRE is a nucleotide sequence often found in the promoter regions of genes that are binding sites for CREB. Using a luciferase reporter-gene under control of cAMP responsive element, a cell-based assay [CRE-luc2P HEK293 developed by Promega] was used to measure forskolin-induced signaling. The selected compounds were measured for their ability to modulate positively the action of EC10 NKH 477, a water soluble forskolin, on reporter gene activity. Compounds were screened in a titration series in 1536-well format. Positive modulators were identified based on the AC50 values derived from the screening data.
NCGC Assay Protocol Summary 2500 cells/5uL in DEME with 1% FBS was dispensed into 1536-well plates and cells were cultured at 37 degrees Celsius overnight. Next day 23 nL of compounds or DMSO were delivered to each well using a pin tool, and 1uL of EC10 level of NKH 477, or EC100 level of IBMX, a PDE inhibitor, in the present of NKH 477, or assay medium was added. And then the plates were incubated at 37 degrees Celsius for 4 hours. 6 uL of Bright-Glo luciferase (Promega, WI) was added to each well. After incubated at room temperature for 10min the plates were measured for luminescence intensity on a ViewLux (Perkin Elmer) detector. Keywords: NIH Roadmap, MLSCN, MLSMR, qHTS, NCGC, CRE, luciferase, reporter-gene assay.

Potency, active:
CC1CCc2sc3nc(N4CCN(CCO)CC4)n4ncnc4c3c2C1 (stereo not given) 12.6 µM, COc1ccc(CCNC(=O)CSc2nc(C)nc3c2oc2ccccc23)cc1OC 10 µM, Cc1nn(-c2ccccc2)c2sc(C(=O)N(Cc3ccco3)C(C)C(=O)NC(C)(C)C)cc12 (stereo not given) 4.47 µM, Cc1nc(SCC(=O)Nc2cc(C)on2)c2c3c(sc2n1)CCCC3 4.47 µM, CCc1nc(Nc2ccc3nccnc3c2)c2oc3ccccc3c2n1 1.26 µM
